According to the supplement of paper PMC10849652:
Of roughly 7,900 targets only a part is listed; those with a hit were picked by preference. About 0.6% of all pairs of compound and target were hits. Values without a mark were called inactive.

Legend:
Experiment in all cases: log2 fold change, soluble protein after heating vs DMSO (PISA); higher = thermal stabilisation; K562 cells, 10 uM, 30 min; active = over 0.2 and 3.5 SD of the protein, either way, in both replicates (recomputed)
[1] = compound: CN1CCN(CCOc2cc(OC3CCOCC3)c3c(Nc4c(Cl)ccc5c4OCO5)ncnc3c2)CC1 [saracatinib]
Method in brief: (§1)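 Thermal stability values are relative to control samples and come from duplicates. They are expressed as log2 fold changes. For measurement, K562 cells (2×10^6 cells/mL) received 10 μM compound for 30 min, and aliquots were heated for 3 min over 48°C-58°C, pooled, and extracted at 4°C in PBS with 0.5% NP-40. Soluble protein, the supernatant after 21,000xg for 90 min, was quantified by TMTpro 16plex LC-MS/MS with equalised channel sums.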

[2] = compound: CN1CCN(c2nc(C3=C(c4c[nH]c5ccccc45)C(=O)NC3=O)c3ccccc3n2)CC1 [sotrastaurin]
Method in brief: as §1

[3] = compound: CN1CC[C@H](c2c(O)cc(O)c3c(=O)cc(-c4ccccc4Cl)oc23)[C@H](O)C1 [alvocidib]
Method in brief: as §1

[4] = compound: CN1CCc2c(c3ccccc3n2Cc2ccc(C(=O)NO)cc2)C1 [Tubastatin A]
Method in brief: as §1

[5] = compound: CNC(=O)C1=CC=CC=C1NC2=NC(=NC=C2Cl)NC3=C(C=C(C=C3)N4CCOCC4)OC
Method in brief: as §1

[6] = compound: CNC(=O)c1ccc(Nc2ncc(C(F)(F)F)c(NCc3nccnc3N(C)S(C)(=O)=O)n2)cc1 [defactinib]
Method in brief: as §1

[7] = compound: CNc1nc(-c2ccc3c(N)n[nH]c3c2)cc(N2C[C@@H](C(=O)NC3CCCCC3)CC[C@H]2C)n1
Method in brief: as §1

[8] = compound: COC(=O)[C@H](CCSC)NC(=O)C1=C(C=C(C=C1)NC[C@H](CS)N)C2=CC=CC=C2
Method in brief: as §1

[9] = compound: COC1=CC=C(C=C1)CN2C=CC3=C2C=C(C=C3)C(=O)NO
Method in brief: as §1

[10] = compound: CON(C)C(=O)N1N=C(c2cc(F)ccc2F)S[C@@]1(CCCN)c1ccccc1 [filanesib]
Method in brief: as §1

[11] = compound: CO[C@H]1C[C@@H]2CC[C@@H](C)[C@@](O)(O2)C(=O)C(=O)N2CCCC[C@H]2C(=O)O[C@H]([C@H](C)C[C@@H]2CC[C@H](n3cnnn3)[C@H](OC)C2)CC(=O)[C@H](C)/C=C(\C)[C@@H](O)[C@@H](OC)C(=O)[C@H](C)C[C@H](C)/C=C/C=C/C=C/1C [zotarolimus]
Method in brief: as §1

[12] = compound: COc1cc(C(=O)O)ccc1NC(=O)[C@@H]1N[C@@H](CC(C)(C)C)[C@](C#N)(c2ccc(Cl)cc2F)[C@H]1c1cccc(Cl)c1F [idasanutlin]
Method in brief: as §1

[13] = compound: COc1cc(Nc2ncc3c(n2)-c2ccc(Cl)cc2C(c2c(F)cccc2OC)=NC3)ccc1C(=O)O [alisertib]
Method in brief: as §1

[14] = compound: COc1cc2nc(-c3cc(F)ccc3O)nc(N[C@@H]3CNC[C@H]3C(C)(C)O)c2cc1OC
Method in brief: as §1

[15] = compound: COc1cccc2cc(-c3nc([C@H]4CC[C@H](C(=O)O)CC4)n4ncnc(N)c34)[nH]c12
Method in brief: as §1

[16] = compound: CS(=O)(=O)CCNCc1ccc(-c2ccc3ncnc(Nc4ccc(OCc5cccc(F)c5)c(Cl)c4)c3c2)o1 [lapatinib]
Method in brief: as §1

[17] = compound: CS(=O)(=O)N1CCN(Cc2cc3nc(-c4cccc5[nH]ncc45)nc(N4CCOCC4)c3s2)CC1 [pictilisib]
Method in brief: as §1

[18] = compound: COc1cc2ncnc(Nc3ccc(F)c(Cl)c3)c2cc1OCCCN1CCOCC1 [gefitinib]
Method in brief: as §1

[19] = compound: CNCc1ccc(-c2[nH]c3cc(F)cc4c3c2CCNC4=O)cc1 [rucaparib]
Method in brief: as §1

[20] = compound: COC(=O)N[C@@H](C)CNc1nccc(-c2cn(C(C)C)nc2-c2cc(Cl)cc(NS(C)(=O)=O)c2F)n1 [encorafenib]
Method in brief: as §1

Chain of UniProt Q9BQD3 (Q9BQD3 whole entry, looked up): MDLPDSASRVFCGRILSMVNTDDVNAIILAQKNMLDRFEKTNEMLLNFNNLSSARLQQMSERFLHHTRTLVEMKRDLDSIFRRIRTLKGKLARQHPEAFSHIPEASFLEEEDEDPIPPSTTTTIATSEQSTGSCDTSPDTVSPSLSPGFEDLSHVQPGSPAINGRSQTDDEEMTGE
Chain of UniProt O95279 (O95279 whole entry, looked up): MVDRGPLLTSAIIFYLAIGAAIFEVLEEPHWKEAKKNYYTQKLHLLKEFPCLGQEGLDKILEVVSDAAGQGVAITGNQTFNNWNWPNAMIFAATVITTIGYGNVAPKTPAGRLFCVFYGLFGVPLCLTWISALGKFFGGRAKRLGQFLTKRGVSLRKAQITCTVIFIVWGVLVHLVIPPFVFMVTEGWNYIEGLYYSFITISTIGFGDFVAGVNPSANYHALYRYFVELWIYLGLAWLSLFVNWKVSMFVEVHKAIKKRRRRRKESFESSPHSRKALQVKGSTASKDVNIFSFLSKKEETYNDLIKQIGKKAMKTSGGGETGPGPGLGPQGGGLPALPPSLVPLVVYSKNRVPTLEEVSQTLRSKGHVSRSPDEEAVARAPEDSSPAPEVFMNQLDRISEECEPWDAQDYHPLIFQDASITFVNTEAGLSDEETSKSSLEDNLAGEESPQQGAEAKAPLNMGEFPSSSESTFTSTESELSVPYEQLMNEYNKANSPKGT
Chain of UniProt Q6NUT3 (Q6NUT3 whole entry, looked up): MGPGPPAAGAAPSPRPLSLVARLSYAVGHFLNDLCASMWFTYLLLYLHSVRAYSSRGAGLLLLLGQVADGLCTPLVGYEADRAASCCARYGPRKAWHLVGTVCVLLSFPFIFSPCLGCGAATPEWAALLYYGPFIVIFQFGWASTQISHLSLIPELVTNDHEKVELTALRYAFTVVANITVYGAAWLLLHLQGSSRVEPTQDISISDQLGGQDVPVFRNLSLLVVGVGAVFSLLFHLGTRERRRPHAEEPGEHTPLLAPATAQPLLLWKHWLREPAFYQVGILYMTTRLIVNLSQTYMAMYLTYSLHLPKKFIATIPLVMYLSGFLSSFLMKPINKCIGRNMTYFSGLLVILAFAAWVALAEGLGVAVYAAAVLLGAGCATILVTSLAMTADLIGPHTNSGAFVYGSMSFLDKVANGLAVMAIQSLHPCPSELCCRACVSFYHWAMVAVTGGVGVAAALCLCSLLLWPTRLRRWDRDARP
Chain of UniProt Q08334 (Q08334 whole entry, looked up): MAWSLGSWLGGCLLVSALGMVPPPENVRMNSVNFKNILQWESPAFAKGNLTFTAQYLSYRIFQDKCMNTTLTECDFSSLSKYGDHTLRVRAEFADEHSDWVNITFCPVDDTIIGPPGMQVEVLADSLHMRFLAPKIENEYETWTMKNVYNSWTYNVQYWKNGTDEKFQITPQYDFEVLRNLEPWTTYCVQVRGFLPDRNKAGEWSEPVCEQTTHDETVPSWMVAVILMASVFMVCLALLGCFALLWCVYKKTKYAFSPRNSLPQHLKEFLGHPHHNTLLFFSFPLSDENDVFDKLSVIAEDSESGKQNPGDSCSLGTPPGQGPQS
Chain of UniProt Q6P9B9 (Q6P9B9 whole entry, looked up): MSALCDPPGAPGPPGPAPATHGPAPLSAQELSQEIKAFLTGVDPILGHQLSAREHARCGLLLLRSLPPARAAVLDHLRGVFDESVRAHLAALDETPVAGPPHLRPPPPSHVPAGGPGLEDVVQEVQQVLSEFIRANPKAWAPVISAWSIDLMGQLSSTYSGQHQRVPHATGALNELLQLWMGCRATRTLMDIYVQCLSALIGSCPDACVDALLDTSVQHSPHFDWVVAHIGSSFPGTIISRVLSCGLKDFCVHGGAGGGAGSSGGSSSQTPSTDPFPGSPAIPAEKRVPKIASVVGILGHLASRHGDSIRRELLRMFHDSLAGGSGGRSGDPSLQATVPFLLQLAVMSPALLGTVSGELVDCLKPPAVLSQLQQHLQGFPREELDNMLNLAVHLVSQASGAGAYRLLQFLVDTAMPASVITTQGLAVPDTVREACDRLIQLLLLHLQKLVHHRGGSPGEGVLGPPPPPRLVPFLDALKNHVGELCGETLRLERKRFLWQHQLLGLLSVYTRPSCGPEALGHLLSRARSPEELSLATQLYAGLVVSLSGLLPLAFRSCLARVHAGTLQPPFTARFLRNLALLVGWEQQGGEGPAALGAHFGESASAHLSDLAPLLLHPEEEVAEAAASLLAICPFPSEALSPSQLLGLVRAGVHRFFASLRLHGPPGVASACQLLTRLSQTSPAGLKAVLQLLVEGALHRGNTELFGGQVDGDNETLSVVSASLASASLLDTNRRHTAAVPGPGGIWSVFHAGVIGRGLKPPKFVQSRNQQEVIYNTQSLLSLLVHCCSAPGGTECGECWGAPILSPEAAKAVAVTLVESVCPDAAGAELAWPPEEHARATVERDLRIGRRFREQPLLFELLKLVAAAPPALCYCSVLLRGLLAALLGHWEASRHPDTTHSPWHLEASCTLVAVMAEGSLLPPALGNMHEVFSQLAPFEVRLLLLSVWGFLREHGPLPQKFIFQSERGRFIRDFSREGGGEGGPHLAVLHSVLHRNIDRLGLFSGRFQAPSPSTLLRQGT
Chain of UniProt Q92551 (Q92551 whole entry, looked up): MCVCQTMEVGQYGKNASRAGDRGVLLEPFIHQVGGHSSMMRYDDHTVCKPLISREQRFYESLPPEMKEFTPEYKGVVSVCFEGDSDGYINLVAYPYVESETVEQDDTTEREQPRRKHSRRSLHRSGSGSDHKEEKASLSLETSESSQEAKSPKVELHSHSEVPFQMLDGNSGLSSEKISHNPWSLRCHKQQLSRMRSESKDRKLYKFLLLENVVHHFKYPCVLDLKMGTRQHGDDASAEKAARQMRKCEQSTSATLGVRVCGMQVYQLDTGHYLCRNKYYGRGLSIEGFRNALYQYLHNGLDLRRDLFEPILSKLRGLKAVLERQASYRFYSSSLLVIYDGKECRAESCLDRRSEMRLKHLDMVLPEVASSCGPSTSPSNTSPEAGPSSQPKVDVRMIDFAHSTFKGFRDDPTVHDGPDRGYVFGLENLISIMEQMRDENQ
Chain of UniProt P17936 (P17936 whole entry, looked up): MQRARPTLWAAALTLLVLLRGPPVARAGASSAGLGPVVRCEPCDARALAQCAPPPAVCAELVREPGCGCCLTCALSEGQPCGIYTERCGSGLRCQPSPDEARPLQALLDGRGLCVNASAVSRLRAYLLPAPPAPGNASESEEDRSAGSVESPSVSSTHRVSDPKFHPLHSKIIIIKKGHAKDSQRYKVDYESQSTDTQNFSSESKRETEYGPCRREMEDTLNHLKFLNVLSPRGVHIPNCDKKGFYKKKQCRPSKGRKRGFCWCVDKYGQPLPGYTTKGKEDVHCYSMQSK
Chain of UniProt O15243 (O15243 whole entry, looked up): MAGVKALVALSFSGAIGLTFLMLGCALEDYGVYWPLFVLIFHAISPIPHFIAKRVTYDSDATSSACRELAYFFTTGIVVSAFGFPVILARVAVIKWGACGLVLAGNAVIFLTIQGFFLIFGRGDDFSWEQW
Chain of UniProt Q9NQX7 (Q9NQX7 whole entry, looked up): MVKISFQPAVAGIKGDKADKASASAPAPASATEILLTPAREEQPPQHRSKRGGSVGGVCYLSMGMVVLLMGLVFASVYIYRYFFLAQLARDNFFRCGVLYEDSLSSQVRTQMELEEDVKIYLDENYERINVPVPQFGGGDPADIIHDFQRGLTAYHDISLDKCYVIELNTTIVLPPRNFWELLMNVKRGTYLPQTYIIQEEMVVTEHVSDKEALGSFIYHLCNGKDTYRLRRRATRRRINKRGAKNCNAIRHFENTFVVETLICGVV
Chain of UniProt Q8NHS3 (Q8NHS3 whole entry, looked up): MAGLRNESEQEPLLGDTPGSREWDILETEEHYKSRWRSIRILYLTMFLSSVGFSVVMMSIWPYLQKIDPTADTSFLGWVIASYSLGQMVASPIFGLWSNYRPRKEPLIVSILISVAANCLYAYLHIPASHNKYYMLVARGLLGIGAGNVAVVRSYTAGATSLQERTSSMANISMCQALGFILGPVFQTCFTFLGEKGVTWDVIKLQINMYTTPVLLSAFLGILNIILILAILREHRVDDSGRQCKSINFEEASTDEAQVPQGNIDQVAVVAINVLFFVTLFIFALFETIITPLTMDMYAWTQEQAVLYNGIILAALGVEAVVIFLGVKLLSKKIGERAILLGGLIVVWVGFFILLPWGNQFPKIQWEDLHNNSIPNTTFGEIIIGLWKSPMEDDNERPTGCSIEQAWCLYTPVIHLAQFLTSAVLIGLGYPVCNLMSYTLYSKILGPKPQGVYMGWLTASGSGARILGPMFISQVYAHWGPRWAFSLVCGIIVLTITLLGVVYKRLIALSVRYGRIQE
Chain of UniProt O43513 (O43513 whole entry, looked up): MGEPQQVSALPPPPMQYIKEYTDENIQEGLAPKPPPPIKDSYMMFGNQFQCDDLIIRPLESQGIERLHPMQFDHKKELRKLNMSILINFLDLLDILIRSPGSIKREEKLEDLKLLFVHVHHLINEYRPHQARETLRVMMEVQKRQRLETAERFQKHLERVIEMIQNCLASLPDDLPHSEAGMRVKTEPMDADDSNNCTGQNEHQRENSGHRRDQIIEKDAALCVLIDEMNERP
Chain of UniProt Q8WVP7 (Q8WVP7 whole entry, looked up): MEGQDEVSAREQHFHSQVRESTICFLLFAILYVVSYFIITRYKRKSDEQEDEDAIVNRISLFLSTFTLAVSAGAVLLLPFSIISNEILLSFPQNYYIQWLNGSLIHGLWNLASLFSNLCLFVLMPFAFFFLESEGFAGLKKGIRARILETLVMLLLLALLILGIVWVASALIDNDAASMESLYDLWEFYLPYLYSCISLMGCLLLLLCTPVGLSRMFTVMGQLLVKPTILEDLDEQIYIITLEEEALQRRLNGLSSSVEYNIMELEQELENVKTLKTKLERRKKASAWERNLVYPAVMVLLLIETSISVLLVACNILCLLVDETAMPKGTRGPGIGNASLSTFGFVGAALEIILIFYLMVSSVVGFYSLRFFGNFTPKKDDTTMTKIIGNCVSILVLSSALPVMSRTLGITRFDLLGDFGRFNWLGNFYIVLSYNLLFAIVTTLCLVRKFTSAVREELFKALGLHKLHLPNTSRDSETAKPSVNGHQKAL

Target	log2 fold change [1]	log2 fold change [2]	log2 fold change [3]	log2 fold change [4]	log2 fold change [5]	log2 fold change [6]	log2 fold change [7]	log2 fold change [8]	log2 fold change [9]	log2 fold change [10]	log2 fold change [11]	log2 fold change [12]	log2 fold change [13]	log2 fold change [14]	log2 fold change [15]	log2 fold change [16]	log2 fold change [17]	log2 fold change [18]	log2 fold change [19]	log2 fold change [20]
LMBR1 isoform 3 (UniProt Q8WVP7)	0.085	-0.004	-0.06	0.079	-0.045	-0.104	-0.009	0.132	-0.165	-0.267	-0.033	0.156	0.016	-0.218	0.029	-0.043	0.043	–	–	–
ITM2C (UniProt Q9NQX7)	-0.007	-0.072	0.034	–	0	0.039	-0.003	-0.045	–	-0.275	-0.047	-0.061	–	-0.12	–	-0.045	-0.149	-0.092	–	–
IL10RB (UniProt Q08334)	0.107	-0.021	–	0.022	-0.121	-0.042	-0.005	0.026	-0.161	0.299	–	-0.008	–	0.048	–	0.011	0.025	0.088	0.015	-0.093
MELK (UniProt Q14680)	-0.005	0.166	0.011	0.074	-0.347	–	0.196	–	0.072	-0.116	-0.019	0.061	–	-3.59 (active)	–	-0.006	-0.079	0.253	0.125	0.06
LENG8 (UniProt Q96PV6)	-0.112	-0.043	-0.074	-0.021	-0.125	-0.316	0.133	-0.133	0.205	0	-0.061	-0.151	-0.149	–	-0.016	–	-0.002	-0.056	0.044	0.129
IGFBP3 isoform 2 (UniProt P17936)	-0.092	0.245	0.251	0.001	–	0.17	-0.08	0.045	0.176	-0.272	-1.02 (active)	0.535	–	-0.103	–	0.085	-0.085	–	–	–
LEPROT (UniProt O15243)	-0.261	–	0.071	-0.133	0.087	–	-0.25	–	–	–	-0.056	0.31	-0.027	–	0.041	–	-0.212	–	0.028	-0.077
INTS5 (UniProt Q6P9B9)	-0.051	-0.06	–	-0.133	-0.086	-0.058	0.044	0	-0.02	-0.055	–	0.045	-0.019	-0.111	-0.004	0.13	–	-0.017	–	–
MFAP3 (UniProt P55082)	0.088	0.019	–	0.068	–	0.306	0.002	-0.189	–	-0.092	–	0.192	–	–	–	–	–	–	–	–
KXD1 (UniProt Q9BQD3)	-0.097	–	-0.105	-0.01	0.008	-0.03	-0.07	0.017	–	–	0.073	-0.021	-0.019	0.042	0.342 (active)	-0.054	0.063	–	-0.051	0.018
MARK2 (UniProt E9PC69)	-0.103	-0.555	-0.007	0.278	-1.12 (active)	-0.07	0.037	-0.028	-0.028	0.128	0.122	0.106	–	-0.765 (active)	–	0.085	–	-0.025	0.187	0.144
MED7 (UniProt O43513)	-0.026	0.151	-0.072	-0.145	-0.056	-0.015	-0.006	0.012	-0.021	-0.01	0.07	-0.159	–	-0.049	–	-0.116	–	-0.022	–	–
MFSD8 (UniProt Q8NHS3)	0.078	–	-0.044	0.023	-0.003	-0.008	-0.053	0.003	-0.236	–	-0.062	-0.019	0.059	-0.07	0.054	0.025	0.079	–	0.039	0.012
LPIN3 isoform 2 (UniProt Q9BQK8)	-0.101	0.171	-0.074	0.093	-0.087	-0.022	0.049	-0.012	–	0.006	0.011	-0.075	0.022	0.111	-0.01	0.022	0.147	-0.029	0.049	0.051
MFSD11 (UniProt O43934)	0.092	0.085	-0.029	0.005	–	-0.033	-0.127	-0.015	-0.029	-0.464 (active)	-0.003	-0.055	-0.009	-0.046	-0.002	0.041	0.02	-0.064	-0.002	-0.047
LGALS8 isoform 2 (UniProt O00214)	-0.359	-0.323	0.053	0.07	-0.244	0.104	0.141	-0.051	0.202	0.264	0.053	0.182	-0.021	–	-0.278	–	-0.183	–	0.306	0.218
KCNK5 (UniProt O95279)	-0.444	-0.047	-0.239	–	-0.05	–	-1.08 (active)	–	0.059	-0.117	-0.044	–	-0.408	-0.541	0.193	-0.227	-0.007	–	0.05	0.017
MED8 isoform 2 (UniProt Q96G25)	0.003	0.044	0.007	–	0.039	-0.031	-0.131	0.141	-0.11	0.033	-0.004	0.095	-0.088	-0.154	-0.041	0.058	–	-0.034	0.04	-0.024
IP6K1 (UniProt Q92551)	-0.174	-0.113	-0.074	-0.06	0.331	–	0.119	–	–	0.037	0.151	-0.044	0.042	1.11 (active)	0.091	0.128	0.13	–	-0.045	0.094
MFSD12 isoform 3 (UniProt Q6NUT3)	-0.154	-0.172	-0.04	0.031	0.042	–	-0.144	–	–	-0.197	0.024	-0.097	–	–	–	–	0.069	–	-0.14	0.196
